Test results taken from PubChem BioAssay AID1159506 (National Center for Advancing Translational Sciences (NCATS), 2015).
Whole data set: some 59,000 sequences, median the read-out near -0.00055, cut for the lowest 2% near -2. Many of the other results were omitted from the sample, so the lowest values are more common in it than they were.

Assay: Identification of proteins required for the processing of the EWS-FLI1 nascent transcript;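 also: robust z of luciferase light less the median z of siRNAs with the same seed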
Details: TC32 Ewing sarcoma NR0B1-luc vs CMV-luc (EWS-FLI1 target promoter against control promoter), 48 h; screened at 20 nM (by protocol)
Summary of the method: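 TC32 Ewing sarcoma cells carrying NR0B1-promoter or CMV-promoter luciferase reporters were reverse-transfected with single siRNAs at 20 nM, three per gene genome-wide. Luminescence was read after 48 h and normalized to non-targeting controls.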

Sequence	seed-corrected z-score
UCUUUGAGAAUGUCAAGCU against TIMM44	0.11
UUAGCUUCCUCCAAAAUGC against LOC342293	1.1
ACAGUAAUCCAUAUGGAGG against GPR139	0.177
UCAGAAAUGACCUUGUUGC against LOC729187	1.39
AAAACUUGCACCUUCGUGU against ARMC10	-0.114
UGAGUUUCCGUACCACACC against PRDM12	-2.92
UUCUUCAUGCGCAGUGUGG against INF2	0.288
AUAACGAUGCUUUAUGUGG against ABHD1	-0.139
UCGAUCUUCAGGUCGUUGC against ATXN1	-0.921
UGAGGAGCGACAAUCUUCC against TFAP2C	-0.276
UCGAUGGUAAGGUAAGAGC against DNMT3B	-2.25
AUUCUGUUCAAACAUCUGG against EXOC3	-2.38
UAGCUGUUCCUUGUAGUUG against NABP1	0.675
UGUCUUGUAGAUUUCCACC against TATDN1	-0.0339
UUUGAUGCCGUCAUCAUCC against TMEM106C	0.22
UCGUUUCUGUGCUCCGUCC against PCP2	0.0855
UCUUGAUACAGAUUCCAUC against RFX8	0.516
UUUUAUAGAGGGAUAUUCG against NPC2	1.05
UCUUUAUCUAGAGGCAUUC against LOC728040	-2.35
UAUUAGGUCUUAUUUAUUC against NXNL2	0.499
UAACAUACACUAGAUCGCC against FOLH1	-3.06
UUCAUACUCAGGCAUAUCC against SEC23A	-0.651

Sequence	seed-corrected z-score
AUAUGUUUACUACCGGUGC against CYP4Z1	-0.0519
UUACUUUCUUCAACCAAAG against TRMT6	0.527
UCUGGUUCCUCGGCGAAGU against PRSS53	-2.84
GACGGCAUCAAUCAGGUCC against PYCR1	0.0435
UCCUGCUUCCGGAAUAUCU against PNMA2	-2.12
AGUUUAGCUAUGACAAUGG against C2orf66	0.917
UUCCAGAAAAAGCCGCACG against PLD6	-0.608
UCUGUUACAAUUGUUCCAC against ETF1	-0.812
UUUGUGACCAGCAAUCUGC against PLA2G2F	-0.775
UCCCAAUUCAGAUCUAUGG against FBXO42	0.112
UUCCUUUUGCGUCUGGAUC against ZC2HC1C	-1.55
UGUUAUCCGAGUAUAAUAC against PSMD12	-2.56
UUGCAUGCAAUGGUGAGGC against S100A10	-1.4
AAGAGUAAUAGGCAAUUUC against SLC19A2	-0.574
AUCCAUCAAAGCGAUAUUC against GBE1	-1.06
AAACCUUCCGGUUUAGAUG against KCNH5	-0.00192
UCACAGAGCAGAUGGGUUC against PTPN7	-0.424
UGAUUUUCUGCACAAGUCC against NELL2	0.658
UAAGCAUCUCACAAAAUCG against MITD1	-0.778
UUUCCGUACAUUGUGGUCC against ATP13A5	0.276
AGAAGUUUUUGCUCUGUCC against DYRK4	0.321
UAGACUACCGGCUUCUUGC against CTRC	-0.112

Sequence	seed-corrected z-score
AACACUUACGCAGUUCUUG against MTCP1	0.193
UUACUAGAAUCCUCAAUUG against OXR1	-0.746
UCUUGCUCCAAACCUGCUC against KLHL34	-0.143
UAUGUUCAGCUCGCAUUUC against CMAS	0.259
UCUGUUCGAUCAUCCGUGC against ACP6	-0.281
UGAAGGUUCAGAGUGCAAC against ISG20L2	-0.949
AAGGAUACCAUCAUGUAGC against FZD3	0.547
UAAGCACGAACAGUUAUAG against USP47	0.264
UUGCGGUAGACGAUGAUGC against ADAM8	-1.99
UUGGUAGACACCUCCUUGU against KRT13	0.268
UUUGUAGUUGUUCCCAUGC against TTPA	-0.714
UUGUCGUUCAGCAAACUCC against ASCC2	-2.07
UGAGGUUAAAGUGAGUAGC against VIT	-0.117
UCAUGUUCAACCCAAACUC against ANKMY1	-4.15
UCUGUGAGGAAUGCUGUCC against RFT1	-2.48
UACAGGUAAACAGGUCGUG against SKINT1L	-3.34
UUUCUCUGAAGUUAAGUCC against G0S2	-0.192
UUUGUAGAGAAGUUUCACC against ZNF517	0.211
UAUCAGACAAUUCAUCCGG against LONRF2	-0.662
UACAGUAAUAGUGAGGCAG against GYPB	2.32
UCGAUUAAAACCGCGAUCG against PPP2R1B	-0.365
UUCAGUUGUGAUAAGUUGC against TLR6	-0.0452
